# Assay results taken from PMC4336329 (PLoS ONE, 2015).
# Among all 310,000 compounds or so, about 14,000 (4.5%) showed an effect of 50% or more. The effect is printed as a negative number. The sample holds strong results, similar compounds and a random draw of the others, so the mix is not that of the screen.
# Biological target: human ether-à-go-go-related gene (hERG) potassium channel (human, UniProt Q12809)
# Experiment: primary screen, population patch clamp on CHO cells stably expressing hERG; higher = less effect of the substance
# 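Further: peak tail current of the secondary pulse compared with the same well before compound.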
# Sequence of human ether-à-go-go-related gene (hERG) potassium channel (Q12809 whole entry, looked up): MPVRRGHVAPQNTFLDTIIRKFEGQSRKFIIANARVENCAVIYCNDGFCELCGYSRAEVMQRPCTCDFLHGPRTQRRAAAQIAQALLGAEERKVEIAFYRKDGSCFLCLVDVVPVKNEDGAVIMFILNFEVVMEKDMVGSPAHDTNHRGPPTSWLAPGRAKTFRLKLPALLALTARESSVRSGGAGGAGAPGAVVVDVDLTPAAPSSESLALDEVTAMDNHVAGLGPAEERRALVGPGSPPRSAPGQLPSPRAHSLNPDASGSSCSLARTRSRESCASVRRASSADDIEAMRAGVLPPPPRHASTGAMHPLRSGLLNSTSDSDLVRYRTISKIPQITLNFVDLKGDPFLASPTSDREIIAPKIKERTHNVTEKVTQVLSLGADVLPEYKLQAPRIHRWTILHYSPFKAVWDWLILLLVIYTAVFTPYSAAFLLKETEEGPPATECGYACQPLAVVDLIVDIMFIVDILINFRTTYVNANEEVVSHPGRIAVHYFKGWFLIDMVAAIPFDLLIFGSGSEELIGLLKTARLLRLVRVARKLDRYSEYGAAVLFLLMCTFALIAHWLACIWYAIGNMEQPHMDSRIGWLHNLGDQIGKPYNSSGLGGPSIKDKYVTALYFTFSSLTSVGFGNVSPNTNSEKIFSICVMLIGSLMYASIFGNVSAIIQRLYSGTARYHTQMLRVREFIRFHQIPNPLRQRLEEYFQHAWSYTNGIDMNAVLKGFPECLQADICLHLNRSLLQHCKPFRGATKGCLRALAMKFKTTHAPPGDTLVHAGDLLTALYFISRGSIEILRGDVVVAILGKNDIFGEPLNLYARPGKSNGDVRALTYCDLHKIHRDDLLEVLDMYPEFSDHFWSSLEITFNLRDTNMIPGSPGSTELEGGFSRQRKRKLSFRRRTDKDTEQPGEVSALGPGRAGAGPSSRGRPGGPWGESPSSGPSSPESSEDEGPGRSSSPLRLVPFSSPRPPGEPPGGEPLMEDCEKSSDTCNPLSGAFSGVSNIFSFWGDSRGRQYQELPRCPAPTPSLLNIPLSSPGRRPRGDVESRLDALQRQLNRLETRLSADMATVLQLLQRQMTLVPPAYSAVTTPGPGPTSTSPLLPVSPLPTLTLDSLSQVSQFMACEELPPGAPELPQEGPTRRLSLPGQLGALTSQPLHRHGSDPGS
row,Compound,"hERG current change (%, negative = inhibition) at 10uM"
1,Cc1ccc(CN2C(=O)c3ccccc3Sc3ccc(C(=O)NCCCN4CCOCC4)cc32)cc1,-2.12%
2,CC(=O)N1CCN(c2ccccc2NC(=O)COc2ccc(Br)cc2)CC1,-9.2%
3,CC1Sc2n(c3ccccc3[n+]2C)N=C1c1ccccc1.[Br-] (centres unmarked),-49.6%
4,O=C(NCc1ccccc1CN1CCCC1)c1cc2ccccc2o1,-69.4%
5,Cc1ccc(NC(=S)N(CCCN2CCCC2)Cc2cccn2Cc2ccc(Cl)cc2)cc1C,4.72%
6,CCn1c(COc2ccc(Cl)cc2)nnc1SCc1ccc(C#N)cc1,-70.5%
7,CCCCOc1ccc(C(=O)OC2CC(C)N(C)CC2C)cc1 (centres unmarked),-25.4%
8,CC(=O)NC(CC(=O)OCc1ccc([N+](=O)[O-])cc1)c1ccccc1 (centres unmarked),-63.1%
9,CCC[C@@H]1CCCO[C@@](C(=O)NCc2ccccn2)(C(F)(F)F)C1,-1.97%
10,Cl.O=C(NCCCn1ccnc1)c1ccc(F)cc1,-2.81%
11,COc1ccccc1NS(=O)(=O)c1cccc(NC(=O)c2nc3nc(C)cc(C)n3n2)c1,-55.2%
12,Cl.O=C(CN1CCCC1)Nc1ccc2c(c1)CCC2,-1.69%
13,Cc1cccc(-n2c(SCC(=O)Nc3nnc(C)s3)nnc2-c2ccoc2C)c1,-63.9%
14,CC(C)(C)c1cc(NC(=O)COC(=O)c2ccc(O)cc2O)n(-c2ccccc2)n1,-79.3%
15,O=C(NC1CCCCCCC1)C1CCN(S(=O)(=O)N2CCCC2)CC1,-2.62%
16,COc1ccc(OC)c(N(CC(=O)NCc2ccccc2)S(=O)(=O)c2ccc(OC)c(OC)c2)c1,18.3%
17,O=C(O)c1cnn2c(C(F)F)cc(C3CC3)nc12,3.73%
18,COc1ccccc1CNC(=O)CN(c1ccc(C)cc1)S(=O)(=O)c1c(C)nn(C)c1C,-24.1%
19,O=C(c1cc([N+](=O)[O-])cc([N+](=O)[O-])c1)N1CCCc2ccccc21,-16.3%
20,Cc1cc2c(c(N)n1)c(=O)oc1ccccc12,13.9%
21,C=CCn1cc(C(=O)NCc2ccco2)c(=O)c2cc(S(=O)(=O)N3CCCCCC3)ccc21,-36.4%

row,Compound,"hERG current change (%, negative = inhibition) at 10uM"
1,COc1cc(/C=C/CN2CCN(Cc3ccc(C)o3)C(CCO)C2)ccc1O (centres unmarked),-6.62%
2,COc1ccc(OCC(=O)Nc2ccc(S(=O)(=O)N3CCCCC3)cc2)cc1,-20.2%
3,CCc1noc(C)c1C(=O)Nc1nnc(C(CC)CC)s1,-16.9%
4,Nc1nc(CN2CCN(c3ccccc3)CC2)nc(Nc2ccc(Cl)cc2)n1,-76%
5,NC(=O)c1ccc(NC(=O)COC(=O)CNC(=O)c2sc3ccccc3c2Cl)cc1,-12.8%
6,Cc1cc(NC(=O)c2c(-c3ccccc3Cl)noc2C)no1,5.88%
7,CN(CCc1cnn(C)c1)Cc1cn(C)nc1-c1ccccc1F,9.85%
8,CCN(CC)S(=O)(=O)c1cccc(-c2nnc(SCC#N)n2Cc2ccccc2)c1,-25.5%
9,CCc1noc(C)c1C(=O)N1CCCC(CCC(=O)NCc2ccc(F)c(F)c2)C1 (centres unmarked),-0.135%
10,O=C(Nc1ccc(N2CCCC2)c(Cl)c1)c1ccc2c(c1)OCCO2,11.8%
11,CCN1CCN(c2nc3c(c(=O)[nH]c(=O)n3C)n2CCCc2ccccc2)CC1,-79.2%
12,COc1ccc(N(CC(=O)Nc2cc(C)on2)S(=O)(=O)c2ccc(Cl)cc2)cc1,9.89%
13,CSc1ccc(CN(C)Cc2nc3cc(C(F)(F)F)ccc3c(=O)[nH]2)cc1,12.9%
14,Cc1cc(=O)c(C(=O)O)nn1-c1cccc(C(F)(F)F)c1,-74.6%
15,Cc1ccc2c(c1)C1CN(C)CCC1N2S(=O)(=O)c1ccc(C#N)cc1 (centres unmarked),-72.8%
16,O=C1CN(Cc2nc3cc(Cl)ccc3c(=O)[nH]2)CCN1,25.4%
17,COc1ccc(-n2nc(C(=O)NCC(=O)NC3CCCC(C)C3C)c3ccccc3c2=O)cc1 (centres unmarked),8.55%
18,Cc1ccc2nc3c(cc(C(=O)NC4CCS(=O)(=O)C4)n3Cc3ccccc3)c(=O)n2c1 (centres unmarked),19.6%
19,CC(=O)Nc1nc(C)c(Cc2ccccc2)c(=O)[nH]1,-1.04%
20,COc1ccccc1N1CC(C(=O)Nc2nnc(SCC(=O)NC(C)C)s2)CC1=O (centres unmarked),20.1%
21,Cc1ccc(NC(=O)Cn2c(/C=C/c3ccccc3)nc3ccccc32)cc1C,-0.723%

row,Compound,"hERG current change (%, negative = inhibition) at 10uM"
1,O=[N+]([O-])c1cccc(S(=O)(=O)N2CCN(c3ccccn3)CC2)c1,4.57%
2,O=C(CN1CCN(C(=O)C2CCCO2)CC1)Nc1ccc(F)cc1 (centres unmarked),-66.1%
3,COc1ccc(CNC(=S)NCc2ccc(OC(C)C)cc2)cc1,-3.86%
4,Cn1nc(C(=O)NC2CCCCC2)c2c1-c1ccccc1S(=O)(=O)C2,11.7%
5,COc1ccc(CC(=O)NCC2CCCN(Cc3ccccc3OC)C2)cc1 (centres unmarked),10.5%
6,CCC(=O)c1ccc(OCC(O)CN2CCN(c3ccc(F)cc3)CC2)cc1 (centres unmarked),-26.8%
7,C=CCSc1ncnc2sc(C)c(C)c12,9.87%
8,COc1ccc(CCNC(=O)c2ccc(-c3ccc([N+](=O)[O-])cc3)o2)cc1OC,-60.7%
9,CCOC(=O)Cc1csc(NC(=O)Cc2ccc(C)cc2)n1,-18%
10,Cc1ccc2c(C)c(C(=O)N3CCN(Cc4ccccn4)CC3)oc2c1C,-23.1%
11,O=S(=O)(NCc1ccccc1)NCc1ccccc1F,7.69%
12,CC1(C)CC(=O)C(C=NCCN2CCN(C(=O)Cc3ccc(F)cc3)CC2)=C(O)C1,-23.5%
13,CCN1CCN(C(=O)c2nn(-c3ccc(OC)cc3)c(=O)c3c2c2ccccc2n3C)CC1,-4.67%
14,COc1ccc(C(=O)N/C(=C/c2cccs2)C(=O)NCCCn2ccnc2)cc1OC,-7.14%
15,COc1cccc(CN2CCN(C3CCOCC3)CC2CCO)c1 (centres unmarked),0.171%
16,CN1CCSc2ccc(C(=O)NCc3ccccc3)cc21,-9.52%
17,CCc1ccc(C(=O)COC(=O)c2ccco2)cc1,9.18%
18,Cn1c(=O)n(C)c2cc(NC(=O)COc3ccc(F)cc3)ccc21,-41.8%
19,COC(=O)c1cc2nc(-c3ccccc3)cc(C(F)(F)F)n2n1,19.7%
20,COc1cc(C(C)=O)ccc1OCC(O)CN1CCN(S(=O)(=O)c2ccccc2)CC1 (centres unmarked),-11.5%
